# Compounds with a hit are over-represented: about 0.36% of the library has one in this group of screens.
# Menin-MLL FL inh = displaces fluorescein MLL peptide from human menin | Fluorescence polarization, fluorescein-MLL peptide displacement from menin | FP activity change, % at 61.4 µM | 290,000 tested, under 10 active | AID 1766; active = well fitted curve in the direction sought with a large enough effect in the polarisation, not every such curve was filed as active; inconclusive = small, poorly fitted or top-dose-only effect, or effect the other way, or a change in a side signal; inactive = no such curve, though single readings can be large or run the other way; the % refers to the polarisation; also: % of control where 0% means no effect
# Menin-MLL TR inh = menin-MLL binding inhibition, Texas Red mutant peptide; O00255; Menin + Texas Red MLL mutant peptide, fluorescence polarization; Potency, µM (highest dose often 61.6 µM), for the others: top-dose FP activity change, negative = inhibition, usual class: inhibitors; 0.23% of 270,000 active; active = well fitted inhibition curve with a large enough effect in the polarisation, with a control signal flat, not every such curve was filed as active; inconclusive = small, poorly fitted or top-dose-only effect, or effect the other way, or a change in a side signal; inactive = no such curve, though single readings can be large or run the other way; the % refers to the polarisation; also: potency is read from the fitted curve at half-maximal effect; % of control where 0% means no effect
# TRb SRC2 PPI = TRbeta-SRC2 interaction inhibition; TRbeta-SRC2 peptide binding, fluorescence polarization; receptor liganded with 1 µM T3; Potency, µM (top dose mostly 106 µM), for the others: top-dose activity change, negative = inhibition, actives largely listed as inhibitors; 0.065% of 280,000 active; P10828;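 also: potency is read from the fitted curve at half-maximal effect; plate controls were bound peptide for no effect and peptide without receptor for full effect; nearly all actives have a fitted effect of over 50% in size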
#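 Assay buffer: 20 mM Tris-HCl, 100 mM NaCl, 10% glycerol, 1 mM EDTA, 0.01% NP-40, 1 mM DTT, 1 uM T3, 5% DMSO; TRb LBD 0.6 uM, Texas Red SRC2 20 nM; FP after 5 hr.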
# CXXC DNA block = MLL CXXC-DNA interaction inhibition; Q03164; MLL-CXXC / FITC-HOXA9 DNA fluorescence polarization; Potency, µM (series often up to 115 µM), for the others: at the highest dose activity change, negative = inhibition, actives largely listed as inhibitors; 0.037% of 290,000 active; AID 2662; active = well fitted inhibition curve with a large enough effect in the polarisation, with a control signal flat, not every such curve was filed as active; inconclusive = small, poorly fitted or top-dose-only effect, or effect the other way, or a change in a side signal; inactive = no such curve, though single readings can be large or run the other way; the % refers to the polarisation; also: potency is read from the fitted curve at half-maximal effect
#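 Fluorescence polarization: 7 uM MLL-CXXC (stock) preincubated 5 min with compounds, then 50 nM fluorescein-HOX-A9 DNA (stock) added; 30 min ambient. Buffer 50 mM Tris-HCl pH 7.5, 50 mM NaCl, 1 mM DTT, 0.05% BSA.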
# TR SRC2 fluor cs = alters Texas Red total fluorescence, flagging assay interference; Potency, µM (titrated, usually from 106 µM), for inactives: at the top dose fluorescence change, negative = quenching; TRb/SRC2 Texas Red total fluorescence interference; AID 1479; 0.29% of 280,000 active; active = well fitted curve in either direction with a large enough effect; inconclusive = small, poorly fitted or top-dose-only effect; also: potency is read from the fitted curve at half-maximal effect; % is scaled to controls: 0 for no effect and ±100 for the full control effect
#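 Human TRb ligand-binding domain at 0.6 uM with 20 nM Texas Red SRC2 peptide in Tris buffer containing 1 uM T3 and 5% DMSO, incubated with compound 5 h at ambient temperature. Total fluorescence (555/632 nm) calculated as parallel + 2 × perpendicular.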
# MLL CXXC FP-Fl = MLL CXXC-DNA interaction inhibition, fluorescein FP. shares compounds with CXXC DNA block. MLL CXXC-DNA binding, fluorescein FP. Potency, µM (doses to about 345 µM), inactives show at the highest dose activity change, negative = inhibition, actives largely listed as inhibitors. 70% of 200 active. AID 624160; also: potency is read from the fitted curve at half-maximal effect; nearly all actives have a fitted effect of over 80% in size
# MLL CXXC FP-TR = MLL CXXC-DNA interaction inhibition, Texas Red FP | shares compounds with CXXC DNA block | MLL CXXC-DNA binding, Texas Red fluorescence polarization | Potency, µM (titrated, usually from 345 µM), for inactives: at the highest dose activity change, negative = inhibition, most hits filed as inhibitors | 40% of 200 active; also: potency is read from the fitted curve at half-maximal effect; % is scaled to controls: 0 for no effect and ±100 for the full control effect; nearly all actives have a fitted effect of over 75% in size
# MLL CXXC HTRF = inhibitors of human MLL CXXC domain-DNA interaction, HTRF format. shares compounds with CXXC DNA block. MLL CXXC-DNA binding, HTRF, biochemical. Potency, µM (top dose mostly 172 µM), without a hit: top-dose activity change, negative = inhibition, hits mostly inhibitors. 30% of 210 active. AID 624162; also: % is scaled to controls: 0 for no effect and ±100 for the full control effect; nearly all actives have a fitted effect of over 80% in size
# Starred values were filed as active, the others as inactive; u = inconclusive; x = no result given; ! = repeats disagree; [ ] = another dose, or the depositor's remark. Unless noted, calls follow the shape of the dose curve; as a rule, active = well fitted curve in the direction sought with a large enough effect; inconclusive = small, poorly fitted or top-dose-only effect, or another doubt; inactive = no such curve, though single readings can be large; an effect the other way counts as inactive or inconclusive.
SMILES,Menin-MLL FL inh,Menin-MLL TR inh,TRb SRC2 PPI,CXXC DNA block,TR SRC2 fluor cs,MLL CXXC FP-Fl,MLL CXXC FP-TR,MLL CXXC HTRF
CCCCCCCCCCCCCCCCCC#N,x,x,-2.3%[201 µM],x,3.6%[201 µM],x,x,x
COc1cc(/C=C2/C(=O)c3cccc([N+](=O)[O-])c3C2=O)c(Br)cc1O,4.5,u,-5.7%,28.2µM*,-19.7%,40µM*,79.7µM*,u
COc1ccc(-c2cc(=O)c3c(O)cc(O[C@@H]4OC(COC5OC(C)C(O)C(O)[C@@H]5O)C(O)C(O)C4O)cc3o2)cc1 (some centres not stated),2.1,-20.9%,-3.4%,x,-0.5%,x,x,x
CS(=O)(=O)N1CCC(N2CCN(Cc3ccc(F)cc3)C(=O)C2=O)CC1,x,x,-1.8%,x,-1.0%,x,x,x
Nc1c(N=Nc2ccc(-c3ccc(N=Nc4cc(S(=O)(=O)O)c5ccccc5c4N)cc3)cc2)cc(S(=O)(=O)O)c2ccccc12,u,u,u,35.5µM*,u,22.5µM*,25.2µM*,9.68µM*
CCC(=O)OCCc1ccccc1,x,x,5.7%[201 µM],x,-2.1%[201 µM],x,x,x
CC1=NN(c2ccccc2)C(=O)/C1=C/c1cccc(C)c1,u,u,x,u,x,44.8µM*,u,-26.8%
C#CCOCCOCCOCCNc1nc(N2CCN(C(=O)[C@H](CCCCN)n3cc([C@@H](N)C(C)CC)nn3)CC2)nc(N2CCN(C(=O)[C@H](CCCCN)n3cc([C@@H](N)CO)nn3)CC2)n1 (some centres not stated),-6.2,-4.4%,0.1%,79.4µM*,-2.5%,5.65µM*,4.3%,-1.5%
CNc1ncc(C(=O)c2ccc(Cl)c(Cl)c2)s1,0.4,4.3%,-0.2%,7.8%,-2.3%,x,x,x
CN(C)c1ccc(/C=C2\SC(=S)N(Nc3ncc(C(F)(F)F)cc3Cl)C2=O)cc1,u,u,-2.1%,3.16µM*,7.2%,1.13µM*,113µM*,196.3%
O=c1c(-c2ccccc2)nc2cnc(Nc3ccccc3)nc2n1C[C@H]1CCCO1,u,37.4%,x,x,x,x,x,x
CCOC(=O)c1cn(CC)c2ccc(S(=O)(=O)N3CCC(C)CC3)cc2c1=O,1.3,-16.0%,-4.1%,-12.2%,-2.3%,x,x,x
CCCCNC(=O)c1nn(C)c2c1CSc1ccccc1-2,x,x,7.0%,x,0.4%,x,x,x
CCCCN(C)CCCNC(=O)c1cc(-c2ccc(Br)s2)nc2ccccc12,x,x,2.1%,x,-1.5%,x,x,x
CCOC(=O)C(C(=O)OCC)c1cc(Br)c2noc3c2c1C(=O)c1ccccc1-3,u,u,-4.9%,31.6µM*,-8.8%,10µM*,40µM*,u
CC(=O)Nc1ccc2cc3ccc(NC(C)=O)cc3nc2c1,u,x,-3.8%,39.8µM*,-11.1%,113µM*,u,-12.3%
CC(=O)N/N=C/c1cc(C(C)(C)C)cc(/C=N/NC(C)=O)c1O,u,0.1%,-5.2%,u,-2.3%,51.7%,-10.4%,45.3%
CN1CCCc2cc3c(C(F)(F)F)cc(=O)oc3nc21,u,-2.1%,-4.8%,28.2µM*,-3.1%,44.8µM*,-15.7%,21.8%
O=C1/C(=C\c2cccnc2)CCc2ccccc21,4.5,-5.4%,1.6%,u,-3.0%,u,-14.9%,28.1%
CCOC(=O)c1ccccc1NC(=O)c1cc2c(=O)oc3ccc(C)cc3c2s1,x,x,-3.8%,x,-0.2%,x,x,x
COc1cc(-c2nc(S(=O)(=O)c3ccc(Br)cc3)c(N3CCOCC3)o2)cc(OC)c1OC,x,x,-1.5%,x,-2.7%,x,x,x
Cc1ccc(S(=O)(=O)NC2OC(=O)C(Cl)=C2Cl)cc1 (configuration not stated),1.9,10.5%,-15.4%,u,-3.6%,89.5µM*,142µM*,48.5µM*
Cc1ccc(CNc2nc3nc(C)c(Cl)c(C)n3n2)cc1,x,x,-6.1%,x,8.3%,x,x,x
CC[C@@]1(O)C[C@H](O[C@H]2C[C@@H](N(C)C)[C@@H](O[C@H]3C[C@@H](O)[C@@H](O[C@H]4CCC(=O)[C@@H](C)O4)[C@@H](C)O3)[C@@H](C)O2)c2c(cc3c(c2O)C(=O)c2c(O)cccc2C3=O)[C@H]1C(=O)OC,u,-14.3%,x,u,x,x,x,x
CC1=NN(c2ccc(Br)cc2)C(=O)/C1=C/c1ccc(-c2ccccc2C(=O)O)o1,1.9,u,x,u,x,113µM*,89.5µM*,50.5%
SMILES,Menin-MLL FL inh,Menin-MLL TR inh,TRb SRC2 PPI,CXXC DNA block,TR SRC2 fluor cs,MLL CXXC FP-Fl,MLL CXXC FP-TR,MLL CXXC HTRF
Cc1cc(-c2ccccc2)c2c3c(c(-c4ccccc4)n2n1)c(=O)n(C)c(=O)n3C,u,4.2%,-29.4%[53 µM],50.1µM*,-0.4%[53 µM],-43.2%,15.6%,8.8%
Cc1[nH][nH]c(=O)c1C(c1ccc(-c2ccc(C(=O)O)cc2)o1)c1c(C)[nH][nH]c1=O,1.8,-24.4%,-26.5%,u,-4.8%,-6.5%,8.6%,u
COc1ccc(/C=C2/SC(=S)N(CCC(=O)O)C2=O)cc1,4.6,14.3%,3.0%,-29.1%,-7.4%,x,x,x
COc1ccccc1NC(=S)NC(C)=O,-3.8,-1.3%,-3.1%,u,-2.1%,x,x,35.9%
COC(=O)CCSCCC(=O)OC,x,x,-1.6%[201 µM],x,3.1%[201 µM],x,x,x
CCc1nnc(NC(=O)CSc2nnc(-c3ccc(NS(=O)(=O)c4ccccc4)cc3)o2)s1,2.2,6.1%,3.4%,u,-2.0%,u,8.5%,-10.7%
O=C(O)c1ccc(CSc2ncn[nH]2)cc1,2.0,3.2%,0.7%,-3.3%,-2.5%,x,x,x
O=C(O)CCN1C(=O)/C(=C\c2ccncc2)SC1=S,2.2,28.1%,4.1%,35.5µM*,0.6%,x,x,12.4%
COC(=O)c1ccc2c(c1)SC1=C(CCCC1=O)N2,u,u,-24.1%,28.2µM*,17.5%,100µM*,142µM*,171.0%
CC(=O)C1(O)Cc2c(O)c3c(c(O)c2C(OC2CC(N)C(O)C(C)O2)C1)C(=O)c1c(O)cccc1C3=O (configuration not stated),u,u,25.1µM*,u,44.7µM*[fluorescent],4.48µM*,20µM*,270.4%
O=C1CN(C(=O)CSc2nc(-c3ccccc3)cs2)c2ccccc2N1,-1.7,-7.3%,1.0%,7.3%,1.4%,x,x,x
O=C1C2C(c3ccccc3)CC=CC2[C@H](c2ccc(C(F)(F)F)cc2)N1Cc1ccccc1 (some centres not stated),-0.9,x,12.2%,u,-2.8%,22.5µM*,36.3%,195.3%
Cc1nn(-c2ccc(N3CCOCC3)nn2)c(C)c1CCC(=O)Nc1ccc(F)cc1F,x,x,7.1%,x,-0.5%,x,x,x
CCn1c(CSc2ncn[nH]2)nc2cc(C(=O)O)ccc21,5.4,x,u,u,u,61.8%,126µM*,3.0%
